These results are taken from PubChem BioAssay.

Molecules are shown by their SMILES. Calls of active or inactive are those of the source. Unless noted, the rule behind the calls is not given here.

Assay [1] can be described thus: compound effects on lung adenocarcinoma cell viability – A549, calcein-AM fluorescence, 48 h, basal, profiling panel (AID 1162). Note: test concentration not given here. Conditions: higher = more signal.
Assay [2] in a line: compound effects on differentiated 3T3-L1 adipocyte viability – cell-based, 3T3-L1 adipocytes, calcein-AM fluorescence, 48 h, basal, profiling panel (AID 1163). Note: test concentration not given here. Conditions: 3T3-L1 adipocytes viability, higher = more signal.
The nature of assay [3]: compound effects on hepatocellular carcinoma cell viability – HepG2, calcein-AM fluorescence, 48 h, basal, profiling panel (AID 1164). Note: test concentration not given here. The settings on record: higher = more signal.
Assay [4] is described as follows: compound effects on multiple myeloma cell viability – MM1S, calcein-AM fluorescence, 48 h, basal, profiling panel (AID 1165). Note: test concentration not given here. Conditions: higher = more signal.
The nature of assay [5]: calcein-AM signal in unstimulated myeloma cells – cell-based, calcein-AM fluorescence, 48 h, PK04 Diversity Set, profiling panel (AID 1166).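 Note: cells grown under basal conditions without added stimulus; test concentration not given here.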 Conditions: RPMI8226 myeloma viability, higher = more signal.
Assay [6] is described as follows: JC-1 mitochondrial signal, unstimulated HepG2 cells – cell-based, JC-1 fluorescence, 24 h, 100 nL compound, profiling panel (AID 1167). Note: test concentration not given here. Conditions: HepG2 mitochondrial potential, higher = more signal.
The nature of assay [7]: JC-1 mitochondrial signal, unstimulated adipocytes – cell-based, JC-1 fluorescence, 3T3-L1 adipocytes, 24 h, 100 nL compound, profiling panel (AID 1168). Note: test concentration not given here. The settings on record: JC-1 mitochondrial fluorescence, higher = more signal, called active from +8 up or from −8 down.
Assay [8] can be described thus: JC-1 mitochondrial signal, unstimulated myeloma cells – cell-based, JC-1 fluorescence, RPMI8226, 24 h, 100 nL compound, profiling panel (AID 1169). Note: test concentration not given here. Conditions: JC-1 mitochondrial potential fluorescence, higher = more signal.
The nature of assay [9]: JC-1 mitochondrial signal, unstimulated MM1S myeloma – cell-based, JC-1 fluorescence, 24 h, 100 nL compound, profiling panel (AID 1170). Note: test concentration not given here. Conditions: MM1S mitochondrial potential, higher = more signal.
Assay [10] in a line: resazurin metabolic signal in A549 cells – cell-based, resazurin fluorescence, 24 h, PK04 Diversity Set, profiling panel (AID 1171). Note: test concentration not given here. The settings on record: A549 viability, higher = more signal, called active from +8 up or from −8 down. On the technique in general: Resazurin is reduced to fluorescent resorufin, in cell work by metabolically active cells.
A short description of assay [11]: resazurin metabolic signal in HepG2 cells – cell-based, resazurin fluorescence, 24 h, PK04 Diversity Set, profiling panel (AID 1172). Note: test concentration not given here. Conditions: HepG2 viability, higher = more signal.
Assay [12] can be described thus: budding yeast growth changes without added modifier – OD600, strain BY4716, 24 h, basal condition, primary screen (AID 1173). Conditions: S. cerevisiae BY4716 growth, OD600, 24 h; higher = more signal, called active from +8 up or from −8 down.
Assay [13] can be described thus: viability profiling in MM1S myeloma cells – cell-based, resazurin fluorescence, basal, 24 h, PK04 Diversity Set, profiling panel (AID 1174). Note: test concentration not given here. Conditions: higher = more signal, called active from +8 up or from −8 down.
Assay [14] has as its target Dihydroorotate dehydrogenase (quinone), mitochondrial (Plasmodium falciparum (isolate 3D7)) (UniProt Q08210). The assay can be described thus: inhibition of P. falciparum DHODH – biochemical, C-terminal His tag, absorbance 600 nm, primary screen (AID 1175).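 Note: recombinant parasite enzyme with a five histidine tag at its C terminus; test concentration not given here.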 The settings on record: PfDHODH enzyme, DCIP absorbance 600 nm; higher = more signal, called active from +8 up or from −8 down.

Assay [15] in a line: inhibition of PAO1 biofilm formation – strain PAO1, LB-PBS medium, absorbance 600 nm, primary screen (AID 1176). Note: test concentration not given here. The settings on record: P. aeruginosa PAO1 growth/biofilm, A600, 12 h; higher = more signal.
Assay [16] in a line: growth modulation of vineyard yeast isolate – strain RM11-1a, OD600, basal, 24 h, primary screen (AID 1177).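 Note: cultures grown under basal conditions with no added stressor; test concentration not given here.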 The settings on record: S. cerevisiae RM11-1a growth, OD600, 24 h; higher = more signal, called active from +8 up or from −8 down.
Assay [17] in a line: growth of efflux-deficient E. coli DRC39 – strain DRC39, OD650, 24 h, E. coli filamentation inducers, primary screen (AID 1178).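 Note: growth measured as culture turbidity by optical density at 650 nm; test concentration not given here.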 The settings on record: E. coli DRC39 acrAB, higher = more signal, called active from +8 up or from −8 down.
Assay [18] can be described thus: growth of efflux-deficient E. coli DRC39 – strain DRC39, OD650, 48 h, E. coli filamentation inducers, primary screen (AID 1179).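 Note: screen aims at cell division blockers that make cells filament.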 The settings on record: E. coli DRC39 delta-acrAB growth, higher = more signal, called active from +8 up or from −8 down.
Assay [19] in a line: viability profiling in RPMI8226 myeloma cells – cell-based, resazurin fluorescence, basal, 24 h, PK04 Diversity Set, profiling panel (AID 1180).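 Note: RPMI8826 multiple myeloma cell line at 5000 cells per well; test concentration not given here.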 The settings on record: higher = more signal.
Assay [20] concerns the target E3 ubiquitin-protein ligase XIAP (Homo sapiens) (UniProt P98170). Briefly: small molecules binding XIAP protein – biophysical, small-molecule microarray, fluorescence 635 nm, primary screen (AID 1181).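 Note: score merges 667 nm emission and signal to noise over triplicate slides.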 The settings on record: higher = more signal.

Sequence of E3 ubiquitin-protein ligase XIAP (Homo sapiens) (P98170 whole entry, looked up): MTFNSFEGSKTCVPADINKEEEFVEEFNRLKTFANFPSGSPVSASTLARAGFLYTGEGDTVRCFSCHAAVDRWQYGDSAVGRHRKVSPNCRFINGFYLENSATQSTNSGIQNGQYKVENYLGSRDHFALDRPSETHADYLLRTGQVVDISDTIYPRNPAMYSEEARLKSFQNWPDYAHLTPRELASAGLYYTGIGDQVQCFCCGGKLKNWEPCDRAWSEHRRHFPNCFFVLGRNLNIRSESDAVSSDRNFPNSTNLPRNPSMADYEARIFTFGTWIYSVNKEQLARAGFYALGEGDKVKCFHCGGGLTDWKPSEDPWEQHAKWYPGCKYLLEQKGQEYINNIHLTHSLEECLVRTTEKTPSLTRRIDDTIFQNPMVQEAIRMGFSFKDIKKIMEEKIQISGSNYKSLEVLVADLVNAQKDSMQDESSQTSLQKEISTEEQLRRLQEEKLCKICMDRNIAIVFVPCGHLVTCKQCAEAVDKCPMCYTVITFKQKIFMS
Sequence of Dihydroorotate dehydrogenase (quinone), mitochondrial (Plasmodium falciparum (isolate 3D7)) (Q08210 whole entry, looked up): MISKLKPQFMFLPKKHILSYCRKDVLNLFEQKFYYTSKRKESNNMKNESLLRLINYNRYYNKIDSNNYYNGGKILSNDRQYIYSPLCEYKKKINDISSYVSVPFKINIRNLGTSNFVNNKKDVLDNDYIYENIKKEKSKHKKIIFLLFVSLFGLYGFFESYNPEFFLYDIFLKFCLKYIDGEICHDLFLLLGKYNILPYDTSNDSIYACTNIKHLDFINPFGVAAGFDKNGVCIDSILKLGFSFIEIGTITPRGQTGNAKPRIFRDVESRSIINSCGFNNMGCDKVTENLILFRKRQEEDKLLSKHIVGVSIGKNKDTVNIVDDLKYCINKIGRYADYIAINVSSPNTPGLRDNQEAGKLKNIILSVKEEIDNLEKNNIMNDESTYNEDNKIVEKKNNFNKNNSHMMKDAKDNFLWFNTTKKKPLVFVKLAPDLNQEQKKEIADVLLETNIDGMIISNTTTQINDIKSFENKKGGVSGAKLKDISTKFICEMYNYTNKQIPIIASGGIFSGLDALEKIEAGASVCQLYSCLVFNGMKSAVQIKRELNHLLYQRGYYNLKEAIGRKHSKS

Turning to `COC(=O)[C@@]1(Cc2ccc(F)cc2)[C@H]2c3cc(C(=O)N4CCCC4)n(Cc4ccc(C(F)(F)F)nc4)c3C[C@H]2CN1C(=O)c1ccccc1`, the z-score in assay [1] is -0.29; in assay [2], 0.585; in [3], -1.06; in [4], -2.08; in assay [5], -1.37; in assay [6] it was 1.69. For the same compound, the z-score in [7] is -0.439 (inactive); in assay [8], -0.799; in assay [9], -0.873; in assay [10] it was 0.052 (inactive); in assay [11] it was -0.213; in assay [12], 1.12 (inactive). Moreover, the z-score is -1.23 (inactive) in assay [13]; -0.691 (inactive) in [15]; 1.09 (inactive) in assay [16]; -0.83 (inactive) in [17]; 0.0871 (inactive) in [18]; -1.11 in assay [19]. Besides, the composite z-score in [14] is -0.456 (inactive); in [20], 0.153.
In the case of `COc1ccc(C(=O)Nc2ccc(CN3C(=O)[C@@]4(O[C@@H](CC(=O)N(CCO)Cc5ccccc5)[C@H]([Si](C)(C)c5ccc(OC)cc5)[C@H]4C)c4ccccc43)cc2)cc1`, the z-score in [1] is -0.86; in assay [2], 1.4; in [3] it was -1.04; in assay [4], -0.507; in [5], -1.47; in assay [6], 0.656. The z-score in assay [7] was 0.816 (inactive); in [8], -0.931; in assay [9], -0.493; in assay [10] it was -0.861 (inactive); in [11] it was 1.4; in assay [12], 0.164 (inactive). The z-score is -0.952 (inactive) in assay [13]; 0.814 (inactive) in assay [15]; 0.961 (inactive) in assay [16]; 0.7 (inactive) in assay [17]; 0.439 (inactive) in assay [18]; -1.29 in assay [19]. Moreover, the composite z-score was -1.53 (inactive) in assay [14] and 0.101 in [20].
Consider `COc1ccc([Si](C)(C)[C@H]2[C@H](CC(=O)N(CCO)Cc3ccccc3)O[C@@]3(C(=O)N(Cc4cccc(N5CCCCC5=O)c4)c4ccccc43)[C@@H]2C)cc1`, for which the z-score in [1] is -0.166; in [2], 1.19; in [3] it was -1.16; in assay [4], -0.391; in assay [5], -4.18; in [6], 0.553. The z-score in assay [7] is 1.65 (inactive); in assay [8], -0.981; in [9] it was -1.61; in assay [10] it was -1.91 (inactive); in assay [11] it was -0.415; in assay [12], -0.0548 (inactive). Moreover, the z-score is -2.35 (inactive) in assay [13]; 1.77 (inactive) in assay [15]; 1.45 (inactive) in assay [16]; 0.72 (inactive) in assay [17]; 0.832 (inactive) in assay [18]; -3.16 in assay [19]. In addition, the composite z-score in assay [14] was -1.02 (inactive); in assay [20] it was -0.0559.
With `COC(=O)c1ccc(OC)c(/C=C\CC(OC(=O)c2ccncc2)c2ccccc2)c1` (stereo not given), the z-score is 1.46 in assay [1]; -0.347 in [2]; 1.04 in assay [3]; -1.64 in assay [4]; -1.5 in [5]; 0.615 in [6]. The z-score in assay [7] is 0.202 (inactive); in [8] it was -0.177; in [9] it was 0.148; in assay [10], 0.271 (inactive); in assay [11], 0.887; in [12], -2.06 (inactive). The z-score was 0.514 (inactive) in assay [13]; 0.792 (inactive) in assay [15]; -2.69 (inactive) in assay [16]; 2.57 (inactive) in assay [17]; 1.49 (inactive) in assay [18]; 0.525 in assay [19]. For the same compound, the composite z-score in assay [14] is -6.33 (inactive); in assay [20], 0.0774.
On to `COCCOC(=O)N1C(=O)[C@@]2(c3cc(C#CCNC(N)=O)ccc31)[C@H](c1ccc(O)cc1)N1[C@H](c3ccccc3)[C@H](c3ccccc3)OC(=O)[C@H]1[C@@H]2C(=O)N1CCc2cc(OC)c(OC)cc2C1`, for which the z-score in assay [1] is 0.571; in assay [2], -0.065; in assay [3], -0.281; in assay [4], -0.72; in assay [5], 0.542; in assay [6], -1.82. Further, the z-score in assay [7] is -0.338 (inactive); in assay [8] it was 0.0593; in assay [9], 0.583; in [10], 0.0875 (inactive); in assay [11], -0.328; in assay [12], 1.66 (inactive). Besides, the z-score in [13] is -0.202 (inactive); in [15], 0.902 (inactive); in assay [16] it was 2.24 (inactive); in [17], -0.0681 (inactive); in [18], -0.119 (inactive); in assay [19], -0.242. In addition, the composite z-score in assay [14] was 1.38 (inactive); in assay [20] it was 0.171.
On to `CO[C@H]1O[C@H](CO)[C@@H](OC(=O)Nc2cccc(F)c2)[C@H](OC(=O)Nc2ccc3c(c2)OCO3)[C@@H]1OC(=O)Nc1ccc2c(c1)OCO2`, for which the z-score in assay [1] is -1.33; in [2] it was 0.726; in assay [3], -1.07; in assay [4], -1.49; in assay [5], -1.74; in [6], -0.96. In addition, the z-score in [7] was -0.672 (inactive); in assay [8], -0.571; in assay [9] it was -0.964; in [10] it was -1.47 (inactive); in [11] it was -0.705; in [12], 1.38 (inactive). Besides, the z-score was -1 (inactive) in assay [13]; 0.661 (inactive) in assay [15]; 1.82 (inactive) in assay [16]; 1.04 (inactive) in assay [17]; 0.761 (inactive) in assay [18]; -0.931 in assay [19]. Also, the composite z-score in assay [14] was 0.368 (inactive); in assay [20] it was 0.0526.
With `COc1ccc(CCNC(=O)[C@@]2(c3ccc([N+](=O)[O-])cc3)CC(=O)N(C3CCCCC3)[C@@H]2c2ccc(CO)cc2I)cc1`, the z-score is 0.507 in assay [1]; 0.969 in [2]; -0.348 in assay [3]; -2.41 in [4]; -2.58 in assay [5]; 1.31 in [6]. For the same compound, the z-score is 0.72 (inactive) in [7]; -0.293 in assay [8]; 0.379 in assay [9]; -1.11 (inactive) in [10]; -1.29 in assay [11]; 0.633 (inactive) in assay [12]. In addition, the z-score in assay [13] is -0.949 (inactive); in assay [15], 0.14 (inactive); in assay [16], 1.86 (inactive); in [17], 0.359 (inactive); in assay [18], -0.0406 (inactive); in assay [19] it was -0.593. In addition, the composite z-score in assay [14] was 1.45 (inactive); in [20] it was -0.16.
Turning to `O=C1O[C@@H](c2ccccc2)[C@@H](c2ccccc2)N2[C@@H](c3ccccc3OCCO)[C@]3(C(=O)Nc4ccc(C#CC5(O)CCCCCC5)cc43)[C@@H](C(=O)N3CCCCCCC3)[C@H]12`, the z-score in assay [1] is -1.66; in assay [2] it was 1.48; in [3] it was -0.0161; in assay [4], -0.651; in assay [5], -2.59; in assay [6], -1.4. The z-score in [7] is 0.644 (inactive); in assay [8], -0.96; in assay [9], -1.33; in [10], -0.64 (inactive); in assay [11], -0.225; in assay [12], 0.866 (inactive). In addition, the z-score in assay [13] was -0.169 (inactive); in assay [15], 1.33 (inactive); in assay [16], 0.312 (inactive); in assay [17], -0.36 (inactive); in assay [18], -1.17 (inactive); in [19], -0.186. For the same compound, the values for the composite z-score in assay [14] and in [20] were -1.03 (inactive) and 1.97, respectively.
